Experimental findings from PubChem BioAssay (EPA / NIEHS) are described below.

Records with an inconclusive call do not appear. Some structures have more than one record in an assay (separate samples or runs), and their calls can disagree. The source made the active and inactive calls. Rule for the calls: active = hit-call score of the fitted dose curve at least 0.9, where 1 is the maximum; inconclusive = response in the unintended direction; inactive = score below 0.9.

The term AC50 denotes the concentration giving half of the maximal activity seen.

Chain of human Ephrin type-A Receptor 1 (EphA1), EPHA1 (gene 2041) (P21709 whole entry, looked up): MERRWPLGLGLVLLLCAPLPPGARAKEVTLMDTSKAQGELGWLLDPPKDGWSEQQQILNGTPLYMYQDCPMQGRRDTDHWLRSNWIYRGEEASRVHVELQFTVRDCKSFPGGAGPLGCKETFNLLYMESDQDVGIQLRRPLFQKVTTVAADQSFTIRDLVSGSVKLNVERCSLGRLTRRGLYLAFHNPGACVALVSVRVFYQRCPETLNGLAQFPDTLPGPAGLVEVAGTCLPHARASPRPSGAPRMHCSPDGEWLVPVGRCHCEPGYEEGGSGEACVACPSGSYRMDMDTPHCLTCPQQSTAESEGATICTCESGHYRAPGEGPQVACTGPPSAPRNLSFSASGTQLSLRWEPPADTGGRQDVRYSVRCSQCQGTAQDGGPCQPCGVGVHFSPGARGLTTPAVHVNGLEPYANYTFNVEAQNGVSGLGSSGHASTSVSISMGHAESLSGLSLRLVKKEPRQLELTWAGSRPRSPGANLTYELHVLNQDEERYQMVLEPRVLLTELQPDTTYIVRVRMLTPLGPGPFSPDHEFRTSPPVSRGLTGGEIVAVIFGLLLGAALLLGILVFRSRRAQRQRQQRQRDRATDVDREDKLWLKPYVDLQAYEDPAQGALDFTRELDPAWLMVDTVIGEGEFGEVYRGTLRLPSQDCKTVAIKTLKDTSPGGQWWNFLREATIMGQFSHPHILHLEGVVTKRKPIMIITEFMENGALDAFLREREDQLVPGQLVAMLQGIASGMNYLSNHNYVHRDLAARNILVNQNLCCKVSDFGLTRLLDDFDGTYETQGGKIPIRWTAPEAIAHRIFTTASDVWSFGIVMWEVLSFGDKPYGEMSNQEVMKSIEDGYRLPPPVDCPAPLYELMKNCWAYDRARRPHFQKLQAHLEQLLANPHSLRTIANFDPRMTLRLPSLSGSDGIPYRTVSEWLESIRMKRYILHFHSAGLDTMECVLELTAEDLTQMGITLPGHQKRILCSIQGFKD
Chain of human Dual Specificity Protein Phosphatase 3 (DUSP3), DUSP3 (gene 1845) (P51452 whole entry, looked up): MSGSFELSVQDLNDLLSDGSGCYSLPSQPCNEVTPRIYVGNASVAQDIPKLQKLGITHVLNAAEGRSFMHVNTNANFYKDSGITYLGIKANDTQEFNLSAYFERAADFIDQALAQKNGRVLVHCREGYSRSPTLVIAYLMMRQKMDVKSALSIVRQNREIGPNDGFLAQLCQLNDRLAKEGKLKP
Chain of human Beta-secretase (BACE), BACE1 (gene 23621) (P56817 whole entry, looked up): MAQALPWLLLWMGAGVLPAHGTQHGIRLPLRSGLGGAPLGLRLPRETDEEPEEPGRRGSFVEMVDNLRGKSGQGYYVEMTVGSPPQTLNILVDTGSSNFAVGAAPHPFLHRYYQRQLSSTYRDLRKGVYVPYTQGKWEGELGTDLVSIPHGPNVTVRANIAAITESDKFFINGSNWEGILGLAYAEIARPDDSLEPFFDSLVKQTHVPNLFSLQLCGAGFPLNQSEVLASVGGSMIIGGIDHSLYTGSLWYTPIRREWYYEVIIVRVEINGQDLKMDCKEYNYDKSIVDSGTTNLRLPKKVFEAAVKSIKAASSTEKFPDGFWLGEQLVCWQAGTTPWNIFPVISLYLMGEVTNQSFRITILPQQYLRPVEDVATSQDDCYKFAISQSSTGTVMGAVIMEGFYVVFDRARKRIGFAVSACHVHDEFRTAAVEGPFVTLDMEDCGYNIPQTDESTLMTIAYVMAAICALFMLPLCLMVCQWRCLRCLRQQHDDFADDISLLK
Chain of human AKT serine/threonine Kinase 1 (AKT1), AKT1 (gene 207) (P31749 whole entry, looked up): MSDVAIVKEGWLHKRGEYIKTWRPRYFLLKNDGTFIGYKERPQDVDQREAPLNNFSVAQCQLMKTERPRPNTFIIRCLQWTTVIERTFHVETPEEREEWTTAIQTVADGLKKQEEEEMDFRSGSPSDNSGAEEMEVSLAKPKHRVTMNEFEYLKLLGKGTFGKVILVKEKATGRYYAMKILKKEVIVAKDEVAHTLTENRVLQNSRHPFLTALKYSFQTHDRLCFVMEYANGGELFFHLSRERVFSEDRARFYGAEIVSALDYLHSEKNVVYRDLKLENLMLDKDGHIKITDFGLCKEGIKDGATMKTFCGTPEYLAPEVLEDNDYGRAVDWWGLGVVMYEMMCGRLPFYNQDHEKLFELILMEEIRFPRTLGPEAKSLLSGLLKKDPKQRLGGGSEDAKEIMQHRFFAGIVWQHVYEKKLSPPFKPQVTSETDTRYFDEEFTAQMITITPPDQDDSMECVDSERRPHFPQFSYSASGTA

The first test addresses human AKT serine/threonine Kinase 1 (AKT1), AKT1 (gene 207) (UniProt P31749). The test is described as follows: NVS_ENZ_hAKT1: NovaScreen (NVS) Enzymatic Assay for human AKT serine/threonine Kinase 1 (AKT1) (AID 2283138). On the procedure: NVS_ENZ_hAKT1 is a biochemical, single-readout assay that uses extracted gene-proteins in a cell-free assay. Measurements were taken 1 hour after chemical dosing in a 384-well plate.NVS_ENZ_hAKT1 is one of one assay component(s) measured or calculated from the NVS_ENZ_hAKT1 assay. It is designed to make measurements of enzyme activity, a form of enzyme reporter, as detected with fluorescence intensity signals by Fluorescence and electrophoretic mobility shift technology.Data from the assay component NVS_ENZ_hAKT1 was analyzed into 1 assay endpoint. This assay endpoint, NVS_ENZ_hAKT1, was analyzed in the positive analysis fitting direction relative to DMSO as the negative control and baseline of activity. Using a type of enzyme reporter, loss-of-signal activity can be used to understand changes in the enzymatic activity as they relate to the gene AKT1. Furthermore, this assay endpoint can be referred to as a primary readout, because this assay has produced multiple assay endpoints where this one serves a enzymatic activity function. To generalize the intended target to other relatable targets, this assay endpoint is annotated to the kinase intended target family, where the subfamily is serine/threonine kinase.
Binding assays used specific radioligands (tritiated, iodinated) with non-radioactive competitive displacement ligands in agonist or antagonist protocols (as indicated) and various reference compounds and inhibitors to titrate specific binding to receptors and transporters. Most enzyme assays (CYPs, kinases, phosphatases, proteases, HDACs) used recombinant protein and specific substrates (fluorescence mostly, some colorimetric and radioactive) and inhibitors, followed by a biochemical separation of substrate and product. All assays for the biochemical HTS were initially run in duplicate at a single concentration (10 uM for CYP450 assays and 25 uM for all others). Assay-chemical combinations meeting a pre-defined threshold (e.g., 30% inhibition and other criteria defined below) were then run in singleton concentration-response format with maximum concentration of 20 uM for CYPs and 50 uM for all others. Each assay was run with positive and negative controls, and concurrent controls on every plate. The follow-up (secondary) screen tested active chemical-pairs in concentration series, as well as a few additional assays not tested in the primary screen, some selected negative inactives, and several cases re-run in the concentration series for confirmatory purposes.
With `C#C[C@]1(O)CC[C@H]2[C@@H]3CCc4cc(O)ccc4[C@H]3CC[C@@]21C`, the molecule was classed as inactive.
On the same count and under the same terms, to `O=C(c1ccc(OCCN2CCCCC2)cc1)c1c(-c2ccc(O)cc2)sc2cc(O)ccc12` belongs “inactive”.
The same measure, in the same setting: the value for `C=C(C)C(N)=O` was “inactive”.
As to `CC/C(=C(\c1ccccc1)c1ccc(OCCN(C)C)cc1)c1ccccc1`, the AC50 was 33.4 µM (active) and the call was inactive.

For the next test, the target named is human Beta-secretase (BACE), BACE1 (gene 23621) (UniProt P56817). Briefly: NVS_ENZ_hBACE: NovaScreen (NVS) Enzymatic Assay for human Beta-secretase (BACE) (AID 2283140).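 Note: hits are inhibitors that reduce fluorescent substrate signal versus DMSO.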 A digest of the protocol:
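Recombinant BACE1 (SF9 extract) incubated with compound and fluorescent substrate, 1 h. Plates carried positive and DMSO negative controls. Initial single dose 25 uM, duplicate; confirmation by concentration series.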
In the case of `O=C(c1ccc(OCCN2CCCCC2)cc1)c1c(-c2ccc(O)cc2)sc2cc(O)ccc12`, the half-maximal activity concentration (AC50) is 15.3 µM (active).
For `CC1=CC(C)C(C=O)C(C)C1` (centres undefined) (tested in a mixture with another compound), the molecule was classed as inactive.
The same measure, in the same setting: to `CC(=O)CCC=C(C)CCC=C(C)C` belongs “inactive”.
Still for that read-out and setting: the value for `CC/C(=C(\c1ccccc1)c1ccc(OCCN(C)C)cc1)c1ccccc1` was “inactive”.
Take `O=C1OC2(c3ccc(O)cc3Oc3cc(O)ccc32)c2ccccc21`: the half-maximal activity concentration (AC50) was 7.41 µM (active).

A further test deals with human Dual Specificity Protein Phosphatase 3 (DUSP3), DUSP3 (gene 1845) (UniProt P51452). The test is described as follows: NVS_ENZ_hDUSP3: NovaScreen (NVS) Enzymatic Assay for human Dual Specificity Protein Phosphatase 3 (DUSP3) (AID 2283152).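 Note: phosphatase activity of recombinant human DUSP3 on a fluorogenic substrate without cells.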 An outline of the steps:
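Cell-free assay with recombinant human DUSP3 and fluorogenic substrate, read by fluorescence intensity. Primary screen ran duplicate at 25 uM; actives followed up in concentration series; loss of signal versus DMSO scored.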
Turning to `NC(=O)NC(N)=O`, the AC50 was 25 µM (active).
Same read-out and setting: to `O=C(c1ccc(OCCN2CCCCC2)cc1)c1c(-c2ccc(O)cc2)sc2cc(O)ccc12` belongs 12.6 µM (active).
With `CCCCCCCCOC(C)=O`, the AC50 was 25 µM (active).
`CC/C=C\C#N`: the AC50 is 40.4 µM (active).
Regarding `CC/C(=C(\c1ccccc1)c1ccc(OCCN(C)C)cc1)c1ccccc1`, the molecule was called inactive.
As for `O=C1OC2(c3ccc(O)cc3Oc3cc(O)ccc32)c2ccccc21`, the half-maximal activity concentration (AC50) was 23.6 µM (active).

The target in the next test is human Esterase Plasma (ES), BCHE (gene 590) (UniProt P06276). Briefly: NVS_ENZ_hES: NovaScreen (NVS) Enzymatic Assay for human Esterase Plasma (ES) (AID 2283157). An outline of the steps: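 Cell-free enzyme assay using esterase extracted from human plasma; colorimetric absorbance read 0.25 hour after dosing. Single-concentration duplicate screen at 25 uM, then concentration-response up to 50 uM; loss of signal scored against DMSO baseline.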
Chain of human Esterase Plasma (ES), BCHE (gene 590) (P06276 whole entry, looked up): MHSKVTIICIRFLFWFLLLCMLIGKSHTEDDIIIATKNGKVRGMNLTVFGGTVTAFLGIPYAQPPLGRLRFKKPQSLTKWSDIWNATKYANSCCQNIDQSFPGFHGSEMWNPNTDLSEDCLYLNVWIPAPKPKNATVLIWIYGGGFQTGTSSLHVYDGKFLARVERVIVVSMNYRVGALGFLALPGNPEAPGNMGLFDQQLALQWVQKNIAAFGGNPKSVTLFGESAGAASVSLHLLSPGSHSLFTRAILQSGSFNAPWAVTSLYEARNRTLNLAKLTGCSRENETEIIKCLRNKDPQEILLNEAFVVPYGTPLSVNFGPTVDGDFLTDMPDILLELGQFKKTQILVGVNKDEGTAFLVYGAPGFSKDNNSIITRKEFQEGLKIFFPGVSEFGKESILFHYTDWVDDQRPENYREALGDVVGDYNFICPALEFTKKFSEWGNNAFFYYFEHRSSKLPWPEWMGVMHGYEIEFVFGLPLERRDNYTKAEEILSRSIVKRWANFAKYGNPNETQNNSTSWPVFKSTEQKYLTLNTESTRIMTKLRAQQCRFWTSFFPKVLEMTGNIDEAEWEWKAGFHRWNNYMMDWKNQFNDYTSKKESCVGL
Turning to `O=C(c1ccc(OCCN2CCCCC2)cc1)c1c(-c2ccc(O)cc2)sc2cc(O)ccc12`, the molecule was classed as inactive.
As for `CC/C=C\C#N`, the molecule was called inactive.
For the molecule `O=C1OC2(c3ccc(O)cc3Oc3cc(O)ccc32)c2ccccc21`, the call was inactive.

Another test has as its target human Ephrin type-A Receptor 1 (EphA1), EPHA1 (gene 2041) (UniProt P21709). The test is described as follows: NVS_ENZ_hEphA1: NovaScreen (NVS) Enzymatic Assay for human Ephrin type-A Receptor 1 (EphA1) (AID 2283158).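 Note: activity is signal loss versus DMSO meaning EphA1 kinase inhibition.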 A digest of the protocol:
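Cell-free enzymatic assay with recombinant EphA1 and fluorescent substrate; product separated by electrophoretic mobility shift, fluorescence intensity read 1 hour after dosing. Loss of signal versus DMSO baseline; primary duplicate screen at 25 uM, actives followed to 50 uM top concentration.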
`NC(=O)NC(N)=O`: the molecule was classed as inactive.
Regarding `CCCCCCCC1CCCC1=O` (centres undefined), the molecule was called inactive.
Consider `N#CCCNCCC#N`, for which the AC50 is 21.8 µM (active).
In the case of `O=C(c1ccc(OCCN2CCCCC2)cc1)c1c(-c2ccc(O)cc2)sc2cc(O)ccc12`, the result was inactive.
Turning to `CCOC(=O)C=Cc1ccccc1`, the molecule was classed as inactive.
Regarding `CC1(C)CC(=O)CC(C)(C)N1`, the call was inactive.
Same read-out and setting: to `Cc1cc(N)n(-c2ccccc2)n1` belongs “inactive”; to `CC(CO)(CO)[N+](=O)[O-]`, “inactive”.
Regarding `CC(=O)C1C(=O)C=C(C)OC1=O` (centres undefined), the AC50 was 39.1 µM (active).
Still for that read-out and setting: the value for `Cc1ccc(C(C)(C)O)cc1` was 44.3 µM (active).
As to `CC(C)OB(OC(C)C)OC(C)C`, the result was inactive.
The same measure, in the same setting: the value for `N#CCCCC(C#N)CCC#N` (centres undefined) was “inactive”; that for `CCC(CC)CO` was “inactive”.
On to `C1COCO1`, for which the call was inactive.
Same read-out and setting: to `c1ccc(Sc2ccccc2)cc1` belongs “inactive”; to `NC(=O)c1c(Cl)cccc1Cl`, “inactive”; to `CCOC(=O)C(=O)OCC`, “inactive”.
On the same count and under the same terms, to `CC/C(=C(\c1ccccc1)c1ccc(OCCN(C)C)cc1)c1ccccc1` belongs “inactive”.
Take `C=C(C)C(=O)OCCC[Si](OC)(OC)OC`: the AC50 was 25 µM (active).
As to `Nc1ccc(N)c([N+](=O)[O-])c1`, the outcome was inactive.
